Sampled rows, rich in hits. Any-hit rate of the full collection: about 21%.
CHX counter = Cycloheximide Counterscreen for Small Molecule Inhibitors of Shiga Toxin; cell reporter, cycloheximide protein synthesis inhibition counterscreen; max response, %; actives 12% (n = 300,000); AID 2314, 2010; in the data active means max response mostly above about 13%, no sharp cut-off; inactive means mostly below about 14%; further: read at 38.3 µM for the half of the compounds with a filed dose
HCV inh = qHTS Assay for Inhibitors of Hepatitis C Virus (HCV); actives 3.4% (n = 340,000); Potency, µM (top dose mostly 41.8 µM), usual class: inhibitors; AID 651820, 2012; Huh7.5.1 HCVcc-Cre infection, luciferase reporter, 44 h
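After 44 h co-culture of compound, cells and HCVcc-Cre (~0.5 moi), substrate is added for 15 min at room temperature and luciferase measured over 15 sec. Cells were seeded at 1,000/well and pre-cultured 4 h.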
Shiga toxin inh = A qHTS for Small Molecule Inhibitors of Shiga Toxin | Vero cells, Shiga toxin protein synthesis inhibition reporter | inhibition, % at 38.7 µM | actives 9.2% (n = 290,000) | AID 2315, 2010; in the data active means inhibition mostly above about 28%, no sharp cut-off; inactive means mostly below about 43%
Pf growth 48h = Primary qHTS for delayed death inhibitors of the malarial parasite plastid, 48 hour incubation. Potency, µM (top dose mostly 28.7 µM), most hits filed as inhibitors. P. falciparum luciferase growth in erythrocytes, 48 h. AID 504832, 2011. actives 5.9% (n = 310,000)
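Erythrocytes infected with P. falciparum carrying an integrated firefly luciferase reporter (2% hematocrit, 0.1% parasitemia final) were exposed to compounds in RPMI 1640 with 0.5% Albumax at 37 C, 5% CO2. Growth inhibition was scored as reduced luminescence.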
HCMV antiviral = qHTS Assay for inhibitors of the human cytomegalovirus (HCMV) | HFF cells, HCMV-luciferase reporter, 72 h; hits give low values | activity change, negative = inhibition, % at 57.5 µM | actives 4.5% (n = 410,000) | AID 1259415, 2018; in the data active means activity change below about -60%; inconclusive means no clear call, values can overlap the other calls; inactive means above about -39%
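After 16 h attachment at 37C, HFF cells received test compound and HCMV-luciferase (1 PFU/cell); reporter luminescence read 72 h later, data normalized against buffer-only and known inhibitor Salinomycin.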
Pf growth 96h = Primary qHTS for delayed death inhibitors of the malarial parasite plastid, 96 hour incubation | P. falciparum luciferase reporter growth, 96 h | Potency, µM (doses to about 28.7 µM), most hits filed as inhibitors | actives 6.9% (n = 320,000)
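P. falciparum expressing integrated firefly luciferase grown in erythrocytes (2% hematocrit, 0.05% parasitemia final) with compounds for 96 hours at 37 C, 5% CO2. Growth inhibition read as loss of luminescence after adding luciferase detection reagent.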
Each line names hits and unclear results; the compound was inactive in the other large screens; ! = repeats disagree. Unless noted, the call rests on the fitted dose curve; in most records, active means well fitted inhibition curve with a large enough effect; inconclusive means small, poorly fitted or top-dose-only effect, or another doubt; inactive means no such curve, though single readings can be large or run the other way.

CCc1nn(C(C)C(=O)NCCN2CCN(c3cccc(C)c3C)CC2)c(=O)c2cc3occc3n12 (centres undefined)	HCV inh 1.78µM
COc1ccc(/C=C2/N=C3CCCCCN3C2=O)cc1OC	Shiga toxin inh 11.0
Cc1ccc(S(=O)(=O)N2C[C@H]3C(=O)C[C@@H](c4ccccc4)N(S(=O)(=O)c4cccc(C)c4)[C@H]3C[C@H]2c2ccccc2)cc1	none (no result: CHX counter, HCV inh, Shiga toxin inh, Pf growth 48h, Pf growth 96h)
COCC(C)n1c(SCC(=O)NC(=O)Nc2ccc3c(c2)OCCO3)nc2ccccc2c1=O (centres undefined)	CHX counter 33.4, Shiga toxin inh 64.9, Pf growth 48h 11.7µM, Pf growth 96h inconclusive
COc1ccc(-c2nc3ccccc3c(C(=O)Nc3ccc(S(=O)(=O)Nc4cc(C)on4)cc3)c2C)cc1	Pf growth 48h 10.4µM, Pf growth 96h inconclusive (no result: HCMV antiviral)
Cc1ccc(S(=O)(=O)N2CCN(C(=O)C(F)(F)F)C2c2ccc(N(C)C)cc2)cc1 (centres undefined)	Pf growth 96h 13µM
CC(=O)Cn1ncc(Br)c(Br)c1=O	HCV inh inconclusive, Pf growth 48h inconclusive, HCMV antiviral -105
COc1ccc(CCN(C)C(=O)c2cc(-c3ccccc3)nc3ccc(C)cc23)cc1OC	HCV inh inconclusive, Shiga toxin inh 65.1
Cc1cccn2c(=O)nc(SCC(=O)N3N=C(c4cccs4)CC3c3ccc(F)cc3)nc12 (centres undefined)	HCV inh inconclusive, Pf growth 48h 8.28µM, Pf growth 96h 3.7µM (no result: CHX counter, Shiga toxin inh)
CCN(CC)S(=O)(=O)c1ccc(N2CCOCC2)c(NS(=O)(=O)c2cc(C(C)(C)C)ccc2C)c1	HCV inh inconclusive, Pf growth 48h 0.083µM, HCMV antiviral -69, Pf growth 96h inconclusive
Fc1cccc(CSc2nnc3c(n2)[nH]c2ccccc23)c1	CHX counter 19, HCV inh inconclusive, Pf growth 48h inconclusive, HCMV antiviral inconclusive, Pf growth 96h inconclusive
CCOC(=O)CNC(=O)c1cccnc1Oc1ccc(Cl)cc1	none
COc1ccc(-c2cc(C(=O)N(C)Cc3cccc(OC)c3OC)c3ccccc3n2)cc1OC	HCV inh inconclusive, Pf growth 48h 9.28µM, Pf growth 96h inconclusive
O=C1NC(=S)CN1c1ccccc1	none
Cc1cccc(C)c1NS(=O)(=O)c1ccc(NC(=O)c2ccc(Cl)c([N+](=O)[O-])c2)cc1	HCV inh 7.1µM, HCMV antiviral -66
COc1ccc(-c2nn(-c3ccccc3)cc2/C=N/O)cc1OC	HCV inh inconclusive
CCC(C)N(C(=O)Cn1nnc(-c2ccc(F)cc2)n1)C1CCS(=O)(=O)C1 (centres undefined)	HCMV antiviral inconclusive
CCOC(=O)C1=NN(C(=O)COc2ccccc2)C(O)(c2ccc(Br)cc2)C1 (centres undefined)	Pf growth 96h 2.9µM
O=C(Nc1ccccc1Oc1cccnc1)C1CCCN(Cc2ccccc2O)C1 (centres undefined)	Pf growth 48h 13µM
Cc1ccc(-c2nn3c(C)nnc3c3ccccc23)cc1S(=O)(=O)NCc1ccco1	CHX counter 51, HCV inh inconclusive, Shiga toxin inh 37, Pf growth 48h inconclusive
O=C(CCc1ccc(O)cc1)c1c(O)cc(O)cc1O	CHX counter 20, Pf growth 48h inconclusive, Pf growth 96h inconclusive
CCn1c(COc2ccc(OC)cc2)nc2ccccc21	CHX counter 50, Shiga toxin inh 80, Pf growth 96h 4.7µM
CC(=O)c1cccc(NC(=O)c2ccc3c(c2)N(Cc2ccc(C)cc2)CCS3)c1	none (no result: CHX counter, HCV inh, Shiga toxin inh, Pf growth 48h, Pf growth 96h)
COc1ccc(/C=C/C(=O)c2ccccc2)c(OC)c1	CHX counter 23, Shiga toxin inh 74
O=C(OCC(=O)N1CCCc2ccccc21)c1ccc(S(=O)(=O)C(F)F)cc1	Pf growth 48h inconclusive (no result: CHX counter, Shiga toxin inh)
CCC(C)Sc1cc(-c2nc3ccc(Cl)cn3c2NC2CCCCC2)ccc1OC (centres undefined)	none (no result: CHX counter, Shiga toxin inh, Pf growth 48h, Pf growth 96h)
Cc1ccc(S(=O)(=O)N(C)C)cc1NC(=O)c1cc(-c2ccco2)nc2ccccc12	HCV inh inconclusive (no result: HCMV antiviral)
COc1cc(O)c(CC=C(C)C)c(O)c1C(=O)CCc1ccc(O)cc1	HCV inh 0.71µM, Shiga toxin inh 26, Pf growth 48h 9.3µM
Cc1noc(C)c1COC(=O)c1cc(C)n(-c2ccccc2)c1C	CHX counter 50.6, HCV inh 10µM, Shiga toxin inh 37.8
C[C@H]1NC(=O)[C@@]2(C)[C@H](c3ccccc3)[C@H]3COc4ccccc4[C@@H]3N2C1=O	none (no result: CHX counter, Shiga toxin inh, Pf growth 48h, Pf growth 96h)
COc1ccc2[nH]c(C)c(-c3csc(N)n3)c2c1	none
Cc1cc(C(F)(F)F)nn2cnnc12	Pf growth 48h inconclusive
O=C(OCc1ccc(Cl)c(Cl)c1)c1ccccn1	none (no result: Pf growth 48h)
CCOC(=O)CSc1nnc(NC(=O)CCc2ccccc2)s1	none
CCOc1ccc2cc(S(=O)(=O)N3CCN(C)CC3)ccc2c1	none
Cc1ccc(CN2[C@@H](CC(C)C)COCCS2(=O)=O)cc1	none (no result: CHX counter, Shiga toxin inh, Pf growth 48h, Pf growth 96h)
Cc1nc(N2CCN(c3ccccn3)CC2)c2c(C)c(C(=O)N3CCN(c4ccccc4F)CC3)sc2n1	HCV inh 32µM, Pf growth 48h 8.3µM
Cc1ccc(-c2cn(-c3ccc(Cl)cc3)c(S(=O)(=O)CC(=O)Nc3ccccc3)n2)cc1	none (no result: CHX counter, HCV inh, Shiga toxin inh, Pf growth 48h, Pf growth 96h)
CN(C)c1cccc(C(=O)NCC(c2ccco2)N(C)C)c1 (centres undefined)	CHX counter 37, Shiga toxin inh 75
CCOc1ccc(C(C)(N)C(=O)O)cc1 (centres undefined)	none
COc1ccc(-c2cc3nc(-c4ccccc4)cc(N4CCC(O)CC4)n3n2)cc1	HCV inh inconclusive, Pf growth 48h 10.4µM, HCMV antiviral inconclusive
CCOc1ccc(N2C(=O)C3ON(c4ccccc4)C(c4cccs4)C3C2=O)cc1 (centres undefined)	Pf growth 48h 12µM
CC(OC(=O)c1cccc(S(=O)(=O)N2CCOCC2)c1)C(=O)NC1CCCCC1C (centres undefined)	none (no result: CHX counter, Shiga toxin inh)
O=C(CSc1nnc2ccc(-c3ccccn3)nn12)N1CCCC1	none (no result: CHX counter, Shiga toxin inh, Pf growth 48h, Pf growth 96h)
Cc1cccc(NCCC(=O)c2ccc(Br)cc2)c1	CHX counter 24.4
CCNC(=O)c1ccc(NC(=O)CC2SC(N3CCCCC3)=NC2=O)cc1 (centres undefined)	none (no result: CHX counter, Shiga toxin inh)
CC(C)(C)c1csc(NC(=O)Nc2ccccc2)n1	CHX counter 50.9, Shiga toxin inh 72.1
COc1cc(-c2ncc3ccccn23)cc(OC)c1OC	Pf growth 96h inconclusive (no result: Pf growth 48h)
CN(C)c1ccc(C(=O)NCc2ccc3c(c2)CCN3C(=O)c2ccccc2)cc1	none (no result: CHX counter, HCV inh, Shiga toxin inh, Pf growth 48h, Pf growth 96h)
Cc1cccc(CNC(=O)c2cnc3sc(N4CCCCCC4)nn3c2=O)c1	none (no result: CHX counter, HCV inh, Shiga toxin inh, Pf growth 48h, Pf growth 96h)
CC(C)[C@H]1C=C(C(=O)O)O[C@@H](OCCCCO)C1	none

Source: PubChem (National Center for Advancing Translational Sciences (NCATS))
